Bioassay records: PubChem, several laboratories
ssDAF12 agonist – activators of S. stercoralis DAF-12 nuclear receptor; HEK293 ssDAF-12/GRIP1 lit1-tk-luc reporter, luminescence; % of 3 µM dafachronic acid response; activation, % at 6.8 µM; actives 1% (n = 370,000);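 active = activation above the mean over all tested compounds plus 3 SD, cut at about 0.9% in these data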;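 note: 0% = DMSO-only wells and 100% = 3 µM delta7-dafachronic acid wells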
hgDAF12 agonist – agonists of H. glycines DAF-12 nuclear receptor. activation, % at 6.8 µM. AID 687014. actives 1.8% (n = 370,000). HEK293 GAL4-hgDAF12 UAS-luciferase reporter, agonist luminescence; normalized to butyrate control;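 active = activation above a cutoff set at the mean of all screened compounds plus 3 SD, cut at about 10% in these data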;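 note: 0% = DMSO wells and 100% = sodium butyrate wells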
DAX1 inh-1 – NR0B1 (DAX1) inhibition. P51843. HEK293 Gal4-DAX1 luciferase reporter, luminescence. inhibition, % at 6.75 µM. actives 0.99% (n = 340,000). AID 504766;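 active = inhibition above the mean over all tested compounds plus 3 SD, cut at about 4.2% in these data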;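 note: 0% = DAX1-transfected cells with DMSO and 100% = empty-vector control cells with DMSO; inhibition shows as a rise in luminescence from relieved DAX1 repression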
DAX1 inh-2 – DAX1 (NR0B1) inhibition, primary screen; HEK293T StAR-luciferase reporter, SF-1/DAX-1 repression relief; inhibition, % at 6.8 µM; actives 1.1% (n = 370,000);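 active = inhibition above the mean over all tested compounds plus 3 SD, cut at about 3.6% in these data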;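 note: 0% = DAX-1 cells with DMSO and 100% = cells lacking DAX-1 with DMSO; higher inhibition means more luminescence from relief of DAX-1 repression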
Rev-erbA mod – modulators of human Rev-erb alpha DNA binding. P20393. Rev-erbα–FITC-DNA binding, fluorescence polarization, 90 min. activity, % at 10 µM. actives 0.79% (n = 370,000);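 active = activity above about 14%, limit read from the data; passing the limit was not always enough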;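 note: 0% = DMSO wells with 35 nM protein and 100% = DMSO wells with 750 nM protein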
Target sequence (P20393 whole entry, looked up): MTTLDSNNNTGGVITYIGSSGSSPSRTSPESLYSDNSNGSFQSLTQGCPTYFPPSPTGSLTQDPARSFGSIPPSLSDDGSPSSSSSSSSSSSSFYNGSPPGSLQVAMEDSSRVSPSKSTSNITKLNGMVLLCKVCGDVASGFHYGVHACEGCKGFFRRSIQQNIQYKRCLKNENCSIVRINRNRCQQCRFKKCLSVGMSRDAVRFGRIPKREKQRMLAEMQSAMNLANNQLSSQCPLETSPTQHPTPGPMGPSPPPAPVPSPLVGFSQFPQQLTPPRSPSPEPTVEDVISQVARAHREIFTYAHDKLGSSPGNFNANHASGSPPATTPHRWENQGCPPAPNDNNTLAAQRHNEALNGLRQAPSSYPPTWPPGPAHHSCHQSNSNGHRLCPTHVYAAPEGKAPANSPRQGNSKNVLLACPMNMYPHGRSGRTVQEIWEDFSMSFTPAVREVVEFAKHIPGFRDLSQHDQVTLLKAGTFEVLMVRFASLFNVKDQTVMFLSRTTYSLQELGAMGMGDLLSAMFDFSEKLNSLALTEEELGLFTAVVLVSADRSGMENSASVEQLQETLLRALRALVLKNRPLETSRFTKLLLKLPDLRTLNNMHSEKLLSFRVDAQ
hcDAF-12 act – activators of H. contortus DAF-12 nuclear receptor; actives 1.4% (n = 370,000); HEK293 hcDAF-12 lit1-tk-luc reporter, luminescence; 0% DMSO, 100% Δ7-dafachronic acid; activation, % at 6.8 µM; AID 652067;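 active = activation above the mean of all tested compounds plus 3 SD, cut at about 5.5% in these data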;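 note: 100% = response to 3 µM Δ7-dafachronic acid high control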
LXRb hcDAF ctr – counter-screen for hcDAF-12 agonists: agonists of human LXR-beta | shares compounds with hcDAF-12 act | HEK293 Gal4-LXR tk-luc reporter, luminescence, 24 h; normalized: DMSO 0%, positive control 100% | activation, % at 6.8 µM | 3,400 tested, under 10 active | AID 743027;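 active = mean percent activation of the reporter above a cutoff set as the average over tested compounds plus their standard deviation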
hcDAF12 conf – hcDAF-12 agonism, confirmation assay; shares compounds with hcDAF-12 act; HEK293 hcDAF-12 lit1-tk-luc reporter, luminescence; % of Δ7-dafachronic acid response; activation, % at 6.8 µM; actives 61% (n = 3,400); AID 743032;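 active = mean activation across triplicate tests above the threshold derived from the earlier primary screen, cut at about 5.5% in these data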;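 note: 0% = DMSO only wells and 100% = 3 µM Δ7-dafachronic acid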
Active calls of the source: *; . = no result shown. Only some compounds are listed: those with a hit (about 4.8% of all), similar ones and a draw of the others.

SMILES | ssDAF12 agonist | hgDAF12 agonist | DAX1 inh-1 | DAX1 inh-2 | Rev-erbA mod | hcDAF-12 act | LXRb hcDAF ctr | hcDAF12 conf
CC(C)(C)OC(=O)[C@H](Cc1ccccc1)NC(=O)c1nc[nH]c1C(=O)N[C@@H](Cc1ccccc1)C(=O)OC(C)(C)C | -1.5 | 6.6 | 2.2 | -0.2 | -4.6 | 1.1 | . | .
CC(C)[C@H](NC(=O)c1ccco1)C(=O)N1CCC[C@H]1C(=O)NCc1ccccc1 | -1.2 | -0.5 | . | 1.7 | -0.8 | 2.5 | . | .
COc1cccc(N2CC(=O)Nc3c(oc4nc(-c5ccccc5)cc(C)c34)C2=O)c1 | -0.4 | -0.5 | -0.9 | 0.1 | 17.8 | -0.6 | . | .
Nc1ccc2nc(-c3cccc(-c4nc5ccc(N)cc5[nH]4)c3)[nH]c2c1 | -1.0 | -1.0 | -1.3 | 0.1 | -1.8 | -1.9 | . | .
CCN1CCN(C2=CC3=CC(=C(C#N)C#N)CCC3CC2)CC1 (stereo not given) | . | . | 0.3 | . | . | . | . | .
COc1ccc(OC)c(NC(=O)COC(=O)/C=C/c2ccco2)c1 | -0.9 | 0.0 | 0.5 | 0.0 | 2.9 | 0.3 | . | .
CCOC(=O)c1ccc(-c2ccc(/C=N/NC(=O)Cc3nnc(N)s3)o2)cc1 | -0.3 | 7.4 | 0.7 | 3.7* | 1.3 | 8.8* | 0.4 | 4.3
O=[N+]([O-])c1cc2c(ccc3occc32)o1 | -1.1 | -7.0 | . | -4.1 | -1.6 | -0.8 | . | .
CCCCOC(=O)Nc1ccc(C(C)C)cc1 | 0.2 | 5.5 | 0.0 | 2.3 | -2.4 | 2.1 | . | .
O=C(/C=C\c1ccccc1OC(=O)c1ccccc1F)c1cc2ccccc2o1 | 0.5 | 9.9 | 5.3* | 0.6 | -0.9 | 7.3* | 0.6 | 5.9*
CC(C)(C)OC(=O)NCc1cc2c(cc1/C=C/S(=O)(=O)NC1CCCC1)OCO2 | -1.2 | 0.9 | . | -1.3 | 6.1 | -4.1 | . | .
CC(C)(C)CNC(=O)c1ccc2c(c1)S(=O)(=O)c1cc(Cl)ccc1C2=O | -1.5 | 0.9 | -0.1 | 0.1 | -1.1 | -0.5 | . | .
COCCNC(=S)NC(=O)c1ccc(C(C)(C)C)cc1 | -1.4 | 7.6 | -0.1 | 0.5 | 1.2 | -0.1 | . | .
Cc1cc(C)n2ncc(C(=O)Nc3ccc4c(c3)CCC4)c2n1 | 0.6 | 6.5 | . | . | -5.3 | 6.8* | 0.1 | 6.2*
O=C1/C(=C/Nc2ccc3c(c2)OCO3)CCc2ccccc21 | -0.1 | 9.0 | -3.4 | 0.9 | -1.2 | 9.4* | 1.5 | 7.5*
Cc1cc(C)c2c(N)c3cccc(C)c3nc2n1 | 1.7* | 3.6 | 2.4 | 1.6 | -12.6 | 10.1* | 1.7 | 31.3*
CCCN1C(=O)c2n[nH]c(C(C)C)c2C1c1cccc(C(F)(F)F)c1 (stereo not given) | -1.4 | 0.6 | . | 1.2 | 2.8 | 1.6 | . | .
Cc1cc(O)c(C(=O)/C=C/c2ccc(Cl)cc2)c(=O)o1 | 0.5 | 6.4 | 1.1 | 0.9 | 6.4 | 13.2* | 0.1 | 0.4
COC(=O)[C@]12C[C@H](CC(=O)N3CCCCC3)C(=O)N(CCC3=CCCCC3)C1=C[C@H](C(C)C)O[C@@H]2C1CC1 | -1.9 | -2.2 | . | -0.2 | -6.1 | -1.5 | . | .
Cc1ccc2oc(/N=C(\N)NC(=O)C3CC3)nc2c1 | 0.4 | 9.9 | -5.8 | -0.3 | -6.0 | 6.6* | 1.6 | 7.0*
COc1ccc(Nc2cccc3ccccc23)cc1 | 1.3* | 4.6 | 0.4 | 0.6 | -0.8 | 6.9* | 0.5 | 6.5*
CCN1CCCC1CNC(=O)c1cc2cc(F)ccc2[nH]1 (stereo not given) | 1.2* | 4.1 | 3.3 | 0.7 | -2.5 | 11.2* | -0.1 | 5.9*
c1ccc2c(c1)N=C(N1CCN(Cc3ccc4c(c3)OCO4)CC1)c1ccccc1S2 | -1.1 | 1.1 | . | -1.5 | -0.1 | -0.9 | . | .
c1ccc2oc(-c3[nH]ncc3CN3CCSCC3)cc2c1 | -1.9 | -1.8 | 2.5 | 0.4 | -2.4 | -1.1 | . | .
CCCCCCCCN1C(=O)[C@@H](CC(=O)N2CCN(C(=O)c3ccco3)CC2)C[C@@]2(C(=O)OC)C1=C[C@H](C(C)C)O[C@@H]2C1CC1 | -0.9 | 1.9 | . | -1.8 | -3.6 | -0.3 | . | .
SMILES | ssDAF12 agonist | hgDAF12 agonist | DAX1 inh-1 | DAX1 inh-2 | Rev-erbA mod | hcDAF-12 act | LXRb hcDAF ctr | hcDAF12 conf
O=C(N/N=C\c1cn(-c2ccccc2)nc1-c1ccccc1)c1ccc(Br)o1 | -0.2 | 4.6 | -0.9 | -0.5 | 1.1 | 9.4* | 0.0 | 3.9
Cc1cccc(NC(=O)C2CCN(c3nnc(-n4cccc4)s3)CC2)c1C | -1.4 | -5.3 | . | -0.2 | -2.1 | -1.4 | . | .
COc1ccc(N=Cc2[nH]c3ccccc3c2O)cc1 | 0.7 | 8.0 | 1.0 | -0.1 | 9.2 | 11.9* | 1.2 | 9.6*
CS(=O)(=O)c1ccc2nc(NC(=O)c3cc4ccccc4o3)sc2c1 | -0.2 | -0.3 | 1.8 | 0.7 | -6.8 | 5.3 | . | .
Cc1ccc(NCc2nc3ccccc3n2C)cc1C | 1.7* | 13.2* | 3.3 | 3.1 | -4.4 | 13.0* | 1.0 | 8.2*
Cc1ccc(S(=O)(=O)NCC2CCN(C(=O)C(=O)c3cccs3)CC2)cc1 | -0.3 | -1.3 | . | -0.1 | -6.3 | -0.6 | . | .
CCC(C(=O)Nc1ccccc1N1CCCC1)c1ccccc1F (stereo not given) | -1.3 | 2.9 | . | -1.4 | -2.7 | -2.4 | . | .
Cc1ccc(C2Nc3ccccc3-c3nc4ccccc4n32)o1 (stereo not given) | 0.0 | 12.4* | -0.8 | 0.3 | 0.0 | 6.7* | 0.6 | 1.9
O=S(=O)(O)c1ccc(N2N=C(c3ccccc3)CC2c2ccccc2)cc1 (stereo not given) | 0.3 | 3.7 | 0.6 | -0.1 | -2.8 | 7.4* | -0.1 | 1.0
N/C(=N\OC(=O)COc1ccc(Br)cc1Cl)c1ccccn1 | 0.1 | 7.8 | -1.4 | 4.2* | -1.4 | 9.8* | 1.3 | 7.6*
Cn1c(=N)n(CC(=O)O)c2ccccc21 | -1.1 | 0.8 | 1.1 | -0.3 | 0.9 | 2.9 | . | .
COc1ccc(CCNC(=O)c2[nH]c(C)c(C(C)=O)c2C)cc1OC | -1.2 | -1.8 | 1.6 | 1.3 | 0.1 | -1.9 | . | .
COc1ccc2c(c1OC)C(=O)N1c3ccccc3SC21 (stereo not given) | 0.8 | 11.7* | 1.9 | 1.9 | -2.9 | 8.8* | 0.8 | 7.5*
OCC1CCCN(C(=S)Nc2ccc(OC(F)F)cc2)C1 (stereo not given) | -0.5 | 3.7 | 0.7 | 1.0 | 9.0 | 10.7* | 0.1 | 0.3
Cn1nnc2cc(C(=O)Nc3ccccc3F)ccc21 | -0.4 | 0.9 | -1.6 | 0.7 | -2.6 | -0.4 | . | .
